Compound activity (PubChem)
KCNQ2 block: rat KCNQ2 potassium channel inhibitors, primary screen, cell-based, CHO-K1, FluxOR thallium flux, B-score; hit rate 1.1% among 310,000; AID 2156, 2009; Potassium voltage-gated channel subfamily KQT member 2 (Rattus norvegicus), O88943; B-score at 10 µM; 20 min; active compounds read low;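 active = fluorescence ratio B-score at most minus 3 library SDs, with starting brightness B-score within 2 library SDs, cut at about -5.5 in these data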
KCNQ2 enhance: potentiators of rat KCNQ2 potassium channel. Potassium voltage-gated channel subfamily KQT member 2 (Rattus norvegicus), O88943. CHO-K1 KCNQ2, FluxOR thallium flux fluorescence; active compounds read high. B-score at 10 µM. hit rate 0.54% among 310,000;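 active = fluorescence ratio B-score at least 3 SD of library B-scores, with initial fluorescence B-score within 3 of them, cut at about 5.3 in these data; same plate scores as AID 2156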;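 also: B-score of peak minus minimum over baseline fluorescence ratio after K+ and Tl+ stimulus; positive B-score means potentiation of KCNQ2 with more thallium influx and brighter signal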
Kir21 confirm: mouse Kir2.1 channel blockers, retest, confirmation, cell-based, FluxOR thallium flux, duplicate; shares compounds with KCNQ2 enhance; Kir2.1-expressing cells, FluxOR thallium flux fluorescence; active compounds read low; Tl flux remaining, % of negative control (active compounds read low), % at 10 µM; hit rate 41% among 2,300;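 active = Primary-screen hit whose thallium flux fell at least 3 control SD below untreated wells in both duplicates, with normal baseline fluorescence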;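 also: 0% = blank wells without stimulus and 100% = stimulated no-compound controls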
Target sequence (P35561 whole entry, looked up): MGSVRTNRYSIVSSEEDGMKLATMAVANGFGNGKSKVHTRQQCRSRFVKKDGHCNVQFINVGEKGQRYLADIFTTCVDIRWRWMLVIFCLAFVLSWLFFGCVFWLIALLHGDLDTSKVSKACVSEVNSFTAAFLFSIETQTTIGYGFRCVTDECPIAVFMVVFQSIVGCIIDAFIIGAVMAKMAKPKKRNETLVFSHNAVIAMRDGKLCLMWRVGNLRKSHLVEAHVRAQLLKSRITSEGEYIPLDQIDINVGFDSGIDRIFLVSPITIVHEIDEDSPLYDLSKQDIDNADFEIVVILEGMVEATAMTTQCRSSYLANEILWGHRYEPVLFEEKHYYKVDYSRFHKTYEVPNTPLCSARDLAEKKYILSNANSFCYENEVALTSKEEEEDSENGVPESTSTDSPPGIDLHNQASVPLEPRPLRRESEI
HEK293 Tl flux: counter-screen for Kir2.1 inhibitors: effect in parental HEK293 cells; FluxOR signal as % of negative control (100 = no effect), % at 10 µM; shares compounds with KCNQ2 enhance; hit rate 19% among 2,300; FluxOR thallium flux fluorescence; 0% = unstimulated blank wells; AID 2105;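 active = dye signal at least 3 control SD above or below untreated wells in both duplicates, raw fluorescence within 3, either direction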;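 also: percent is based on the flux ratio of peak minus minimum fluorescence over baseline F0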
CHO-K1 Tl ctr: nonspecific thallium flux increase in parental CHO-K1, confirmation, counter-screen for KCNQ2 potentiator project, cell-based, FluxOR thallium flux, duplicate. shares compounds with KCNQ2 enhance. parental CHO-K1 cells, FluxOR thallium flux fluorescence; zero = vehicle mean+3SD, 100% = vehicle-minus-blank window. activity increase over 3SD of controls, % at 10 µM. hit rate 43% among 1,200;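 active = signal rise of at least 3 SD above the untreated control mean, in both duplicate wells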;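 also: counter screen of KCNQ2 potentiator hits so any rise reflects channel-independent effects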
KCNQ1 pot spec: human KCNQ1 channel potentiation off-target, confirmation, selectivity assay for KCNQ2 potentiator project, cell-based, CHO, FluxOR thallium flux; hit rate 28% among 1,200; CHO KCNQ1 stable, FluxOR thallium flux fluorescence; beyond 3SD, as % of vehicle-control signal; activation over 3SD threshold, % at 10 µM; AID 2283, 2010; shares compounds with KCNQ2 enhance;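 active = fluorescence ratio rise of at least 3 SD of vehicle wells above their mean, in both replicate wells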;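 also: 0% = vehicle mean plus 3 SD and 100% = vehicle minus unstimulated blank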
KCNQ2 pot confirm: rat KCNQ2 channel potentiators, confirmation, cell-based, CHO, FluxOR thallium flux, duplicate; shares compounds with KCNQ2 enhance; potentiation, less the hit threshold, % at 10 µM; AID 2287, 2010; hit rate 68% among 1,200; CHO-KCNQ2 cells, FluxOR thallium flux fluorescence;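 active = fluorescence ratio rising 3 SD or more over the vehicle control mean in both replicates, plus primary screen hit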;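 also: peak minus minimum thallium fluorescence divided by baseline after K/Tl stimulus; 0% = vehicle mean plus 3 SD and 100% = vehicle minus unstimulated blank difference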
Kir2-1 sel: mouse Kir2.1 channel activation off-target, confirmation, selectivity assay for KCNQ2 potentiator project, cell-based, HEK293, FluxOR thallium flux. shares compounds with KCNQ2 enhance. HEK293 Kir2.1, FluxOR thallium flux fluorescence. activity over 3SD threshold, % at 10 µM. hit rate 2% among 1,200;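 active = fluorescence ratio rise of at least 3 SD above the vehicle-control mean, seen in both replicates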;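 also: 0% = vehicle mean plus 3 SD and 100% = vehicle minus no-stimulus blank window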
KCNQ2 W236L pot: potentiators of retigabine-insensitive KCNQ2 W236L, mechanism study for KCNQ2 potentiator project, cell-based, rat KCNQ2 W236L, CHO, automated patch clamp. shares compounds with KCNQ2 enhance. AID 2558, 2010. current increase over 3SD of negative controls (%), active compounds read high, % at 25 µM. hit rate 10% among 940. automated patch clamp current;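 active = current increase at least 3 SD of the untreated controls above them in both duplicate recordings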
Numbers without * were called inactive; i = inactive; / = not tested or not shown. Compounds with a hit are over-represented: about 1.6% of the library has one in this group of screens.

SMILES	KCNQ2 block	KCNQ2 enhance	Kir21 confirm	HEK293 Tl flux	others
Cc1nn(Cc2ccccc2)c(Cl)c1C(=O)OCc1nnc(-c2ccccc2)o1	i	0.79	/	/
CCc1ccc(S(=O)(=O)NCc2csc(-c3ccccc3)n2)s1	i	/	49%*	i
COc1ccc(C2CC(C(F)(F)F)n3nc(C(=O)NCc4cn(C)nc4C)c(Cl)c3N2)cc1 (configuration not stated)	i	1.5	/	/
CCOC(=O)Cc1csc(NC(=S)NC(=O)CC(C)C)n1	i	/	/	/
OCCNCc1c(OCc2ccc(Cl)cc2)ccc2ccccc12	i	0.51	37%*	i
CCCNS(=O)(=O)/C=C/c1ccccc1	i	1.2	/	/
CCSc1nnc(NC(=O)c2nc(S(=O)(=O)Cc3ccc(F)cc3)ncc2Cl)s1	i	10*	/	/	CHO-K1 Tl ctr=-21;KCNQ1 pot spec=-16;KCNQ2 pot confirm=49*;Kir2-1 sel=-65;KCNQ2 W236L pot=11%*
Cc1cccc(NC(=O)c2cc(-c3cccnc3)nc3c(C)cccc23)n1	i	0.9	/	/
O=C(NC(=S)Nc1ccccc1N1CCCC1)c1ccco1	i	7.5*	i	182%*	CHO-K1 Tl ctr=69*;KCNQ1 pot spec=-30;KCNQ2 pot confirm=-8;Kir2-1 sel=-42;KCNQ2 W236L pot=i
Cc1ccc(S(=O)(=O)C2CS(=O)(=O)CC2O)cc1 (configuration not stated)	i	0.88	/	/
CC1CCCC(NC(=O)c2ccc3snnc3c2)C1C (configuration not stated)	i	/	/	/
N=c1c2c(-c3ccccc3)c(-c3ccccc3)n(Cc3ccco3)c2ncn1CCCn1ccnc1	i	/	32%*	64%*
Cc1cc(C)c2nc(-c3ccncc3)cc(C(=O)N3CCN(Cc4ccccc4Cl)CC3)c2c1	i	/	/	/
O=C(Nc1ccccc1C(=O)N1CCCCC1)c1cc(F)c(F)cc1Cl	i	/	/	/
CCCCn1c(=O)c(CCC(=O)OCC(=O)Nc2ccc(F)c(Cl)c2)nc2ccccc21	i	0.33	/	/
O=C(Cc1ccc(Cl)cc1)Nc1ccc(Br)cc1	i	3.2	/	/
C(#CCN1CCCC1)CC(c1ccccc1)c1ccccc1	i	/	40%*	i
CCCCOC(=O)c1ccc(NC(=S)NC(=O)c2c(Cl)cnn2CC)cc1	i	5.2	/	/
O=C(NCC(c1ccco1)N1CCc2ccccc2C1)c1ccccc1 (configuration not stated)	i	/	/	/
COC(=O)c1ccc(C(=O)OC)c(NC(=S)N2CCCC(C)C2)c1 (configuration not stated)	i	0.38	/	/
CCNS(=O)(=O)c1ccc(OC)c(C(=O)NC2CCCCC2)c1	i	/	/	/
COc1ccc(C[C@H]2CN3C(=NC[C@@H]3Cc3ccccc3)N2CCNC(=O)CCC2CCCCC2)cc1	i	/	40%*	i
Cc1nc(N2CCN(c3ccccc3)CC2)nc2c1C(=O)CC(C)C2 (configuration not stated)	i	/	/	/
Cn1c(CNC(=O)c2ccc(F)cc2)cc2ccccc21	i	6.5*	i	i	CHO-K1 Tl ctr=0;KCNQ1 pot spec=78*;KCNQ2 pot confirm=0;Kir2-1 sel=-27;KCNQ2 W236L pot=i
CCOc1cc(CNCc2ccncc2)cc(Br)c1OCc1ccccc1F	i	/	52%*	i
COc1ccc(/C=C(\NC(=O)c2ccco2)C(=O)NCc2ccco2)cc1	i	/	/	/
O=C(c1ccc(Cn2cc([N+](=O)[O-])cn2)o1)N1CCCCCC1	i	0.12	/	/
Cc1cccc2c(C(=O)Nc3ccc(Br)cc3)cc(-c3ccccn3)nc12	i	0.05	/	/
